Results published in PubChem BioAssay (EPA / NIEHS).
“And” between values parts separate entries of the source, which are not always exact repeats. Identical values can stand only once. Inconclusive results are not listed. Where a structure was tested more than once in an assay, its records may differ in their call. The source made the active and inactive calls. Rule for the calls: active = hit-call score of the fitted dose curve at least 0.9, where 1 is the maximum; inconclusive = response in the unintended direction; inactive = score below 0.9.

Legend:
[1] = ATG_M_06_XSP2: Attagene TRANS-FACTORIAL Multi-Species (XSP2) HepG2 Assay for M06 Transcription Factor (Internal Marker) (AID 2283811);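 note: hits are increases in signal above the DMSO baseline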
Procedure, shortened: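 HepG2 cells transiently transfected with GAL4-UAS multi-reporter constructs, dosed 24 h with 3 nM 6-alpha-fluorotestosterone plus 1.5 nM norgestrel present to stimulate androgen receptor. Reporter mRNA quantified by RT-PCR, 6-FAM labelling, HpaI digestion and capillary electrophoresis; gain-of-signal fitted versus DMSO baseline.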

[2] = system: turtle Estrogen Receptor (ERa), gene 101933533; test: ATG_trERa_XSP2: Attagene TRANS-FACTORIAL Multi-Species (XSP2) HepG2 Assay for turtle Estrogen Receptor (ERa) (AID 2283812);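 note: human HepG2 liver cells transiently expressing turtle ERa-Gal4 chimeric receptor; actives raise reporter signal above DMSO so AC50 reflects agonist activity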
Procedure, shortened: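 HepG2 cells transiently transfected with GAL4-UAS reporter units expressing turtle ERa-Gal4 chimera. Reporter mRNA measured after 24 h dosing by RT-PCR, fluorescent labelling and capillary electrophoresis; gain of signal fitted versus DMSO.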

[3] = biological target: GAL4 Transcription Factor (Internal Marker), GAL4 (gene 855828) (UniProt P04386); test: ATG_GAL4_XSP2: Attagene TRANS-FACTORIAL Multi-Species (XSP2) HepG2 Assay for GAL4 Transcription Factor (Internal Marker) (AID 2283814);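 note: GAL4 reporter mRNA background control in MRTU transfected cells not a receptor target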
Chain of GAL4 Transcription Factor (Internal Marker), GAL4 (gene 855828) (P04386 whole entry, looked up, the tested form may be a part): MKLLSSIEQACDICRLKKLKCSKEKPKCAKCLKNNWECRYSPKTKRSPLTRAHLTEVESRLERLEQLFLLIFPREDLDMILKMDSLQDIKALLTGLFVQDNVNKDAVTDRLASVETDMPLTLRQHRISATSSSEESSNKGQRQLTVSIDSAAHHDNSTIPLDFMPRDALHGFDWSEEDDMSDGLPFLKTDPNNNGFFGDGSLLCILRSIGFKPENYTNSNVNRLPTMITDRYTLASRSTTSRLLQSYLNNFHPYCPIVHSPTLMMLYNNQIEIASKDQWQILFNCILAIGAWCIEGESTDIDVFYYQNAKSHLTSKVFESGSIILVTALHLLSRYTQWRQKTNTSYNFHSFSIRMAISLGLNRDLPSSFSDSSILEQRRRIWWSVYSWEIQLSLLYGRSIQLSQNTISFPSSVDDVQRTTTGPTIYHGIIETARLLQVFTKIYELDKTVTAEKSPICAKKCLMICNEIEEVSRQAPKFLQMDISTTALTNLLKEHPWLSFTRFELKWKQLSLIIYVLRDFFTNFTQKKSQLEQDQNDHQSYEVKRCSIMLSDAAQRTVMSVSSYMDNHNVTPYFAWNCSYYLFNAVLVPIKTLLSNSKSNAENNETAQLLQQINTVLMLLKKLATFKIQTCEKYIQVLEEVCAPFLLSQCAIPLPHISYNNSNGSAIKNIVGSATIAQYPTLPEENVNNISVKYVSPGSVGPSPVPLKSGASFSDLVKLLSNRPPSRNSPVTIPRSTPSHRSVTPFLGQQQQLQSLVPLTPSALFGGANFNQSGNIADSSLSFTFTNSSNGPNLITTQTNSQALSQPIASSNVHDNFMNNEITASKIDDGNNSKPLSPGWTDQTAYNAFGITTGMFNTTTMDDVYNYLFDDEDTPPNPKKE
Procedure, shortened: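 HepG2 cells transiently transfected with GAL4-UAS reporter units, stimulated with 3 nM 6-alpha-fluorotestosterone plus 1.5 nM norgestrel, dosed 24 h. Reporter mRNA by RT-PCR/capillary electrophoresis; gain-of-signal fit versus DMSO, background control.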

[4] = system: turtle Androgen Receptor (AR), gene 101947425; test: ATG_trAR_XSP2: Attagene TRANS-FACTORIAL Multi-Species (XSP2) HepG2 Assay for turtle Androgen Receptor (AR) (AID 2283815);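 for AC50: potency for gain of reporter signal meaning activation above DMSO baseline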
Procedure, shortened: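 HepG2 cells transiently transfected with GAL4-UAS reporter units for chimeric NR-Gal4 receptors; 24 h dosing in presence of 3 nM 6-alpha-fluorotestosterone and 1.5 nM norgestrel. Reporter mRNA by RT-PCR and capillary electrophoresis, gain of signal versus DMSO.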

[5] = biological target: zebrafish Estrogen Receptor (ER1), esr1 (gene 259252) (UniProt P57717); test: ATG_zfER1_XSP2: Attagene TRANS-FACTORIAL Multi-Species (XSP2) HepG2 Assay for zebrafish Estrogen Receptor (ER1) (AID 2283816)
Chain of zebrafish Estrogen Receptor (ER1), esr1 (gene 259252) (P57717 whole entry, looked up, the tested form may be a part): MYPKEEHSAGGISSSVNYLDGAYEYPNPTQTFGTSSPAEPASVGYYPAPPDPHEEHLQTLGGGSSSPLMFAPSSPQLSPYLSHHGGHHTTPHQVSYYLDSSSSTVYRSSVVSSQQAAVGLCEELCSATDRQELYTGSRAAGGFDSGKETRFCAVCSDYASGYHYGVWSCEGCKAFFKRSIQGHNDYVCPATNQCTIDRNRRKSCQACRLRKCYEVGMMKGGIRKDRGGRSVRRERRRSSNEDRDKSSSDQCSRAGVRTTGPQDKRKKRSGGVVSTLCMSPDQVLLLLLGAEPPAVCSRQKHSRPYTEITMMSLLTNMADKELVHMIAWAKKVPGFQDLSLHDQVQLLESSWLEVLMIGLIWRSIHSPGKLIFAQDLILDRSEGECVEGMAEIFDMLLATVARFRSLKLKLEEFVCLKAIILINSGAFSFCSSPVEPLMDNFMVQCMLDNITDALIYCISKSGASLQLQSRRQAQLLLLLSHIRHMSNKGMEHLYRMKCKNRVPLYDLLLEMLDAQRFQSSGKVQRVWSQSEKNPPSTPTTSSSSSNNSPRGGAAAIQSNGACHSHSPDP
Procedure, shortened: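 HepG2 cells transiently transfected with a GAL4-UAS reporter and a chimeric zebrafish ER1-Gal4 construct, dosed 24 h. Reporter mRNA quantified by RT-PCR, labelling, HpaI digestion and capillary electrophoresis, relative to DMSO.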

[6] = biological target: chicken Estrogen Receptor (ERa), ESR1 (gene 396099) (UniProt P06212); test: ATG_chERa_XSP2: Attagene TRANS-FACTORIAL Multi-Species (XSP2) HepG2 Assay for chicken Estrogen Receptor (ERa) (AID 2283817);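 note: actives raise reporter signal above DMSO so AC50 reflects ER activation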
Chain of chicken Estrogen Receptor (ERa), ESR1 (gene 396099) (P06212 whole entry, looked up, the tested form may be a part): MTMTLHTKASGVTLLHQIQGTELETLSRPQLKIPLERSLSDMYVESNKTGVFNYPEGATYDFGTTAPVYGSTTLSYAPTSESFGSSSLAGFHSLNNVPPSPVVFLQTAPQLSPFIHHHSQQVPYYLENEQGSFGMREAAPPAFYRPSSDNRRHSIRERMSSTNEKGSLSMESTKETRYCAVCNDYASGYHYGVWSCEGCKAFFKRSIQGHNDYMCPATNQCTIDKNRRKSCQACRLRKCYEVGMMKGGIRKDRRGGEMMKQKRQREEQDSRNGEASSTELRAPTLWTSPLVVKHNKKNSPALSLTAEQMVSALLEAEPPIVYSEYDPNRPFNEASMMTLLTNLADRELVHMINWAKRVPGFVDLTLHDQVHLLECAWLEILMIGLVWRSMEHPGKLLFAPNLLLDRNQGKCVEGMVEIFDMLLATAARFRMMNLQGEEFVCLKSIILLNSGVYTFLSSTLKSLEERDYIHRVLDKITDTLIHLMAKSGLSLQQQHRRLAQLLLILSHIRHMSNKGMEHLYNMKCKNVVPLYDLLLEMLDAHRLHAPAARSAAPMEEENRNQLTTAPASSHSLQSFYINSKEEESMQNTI
Procedure, shortened: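 HepG2 cells transiently transfected with multiplexed GAL4-UAS reporter units expressing chimeric chicken ERa-Gal4; 24 h compound exposure. Reporter mRNA measured by RT-PCR with 6-FAM labelling, HpaI digestion and capillary electrophoresis; gain-of-signal fitted versus DMSO.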

AR (gene 367) = AR (gene 367) (UniProt P10275); test: ACEA_AR_antagonist_80hr: ACEA Biosciences xCELLigence Real-Time Cell Analysis on Androgen Receptor Antagonism for Proliferation (AID 2283787);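 note: 22Rv1 human prostate cancer cells with growth followed by electrical impedance; hits lower the impedance growth signal relative to DMSO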
Chain of AR (gene 367) (P10275 whole entry, looked up): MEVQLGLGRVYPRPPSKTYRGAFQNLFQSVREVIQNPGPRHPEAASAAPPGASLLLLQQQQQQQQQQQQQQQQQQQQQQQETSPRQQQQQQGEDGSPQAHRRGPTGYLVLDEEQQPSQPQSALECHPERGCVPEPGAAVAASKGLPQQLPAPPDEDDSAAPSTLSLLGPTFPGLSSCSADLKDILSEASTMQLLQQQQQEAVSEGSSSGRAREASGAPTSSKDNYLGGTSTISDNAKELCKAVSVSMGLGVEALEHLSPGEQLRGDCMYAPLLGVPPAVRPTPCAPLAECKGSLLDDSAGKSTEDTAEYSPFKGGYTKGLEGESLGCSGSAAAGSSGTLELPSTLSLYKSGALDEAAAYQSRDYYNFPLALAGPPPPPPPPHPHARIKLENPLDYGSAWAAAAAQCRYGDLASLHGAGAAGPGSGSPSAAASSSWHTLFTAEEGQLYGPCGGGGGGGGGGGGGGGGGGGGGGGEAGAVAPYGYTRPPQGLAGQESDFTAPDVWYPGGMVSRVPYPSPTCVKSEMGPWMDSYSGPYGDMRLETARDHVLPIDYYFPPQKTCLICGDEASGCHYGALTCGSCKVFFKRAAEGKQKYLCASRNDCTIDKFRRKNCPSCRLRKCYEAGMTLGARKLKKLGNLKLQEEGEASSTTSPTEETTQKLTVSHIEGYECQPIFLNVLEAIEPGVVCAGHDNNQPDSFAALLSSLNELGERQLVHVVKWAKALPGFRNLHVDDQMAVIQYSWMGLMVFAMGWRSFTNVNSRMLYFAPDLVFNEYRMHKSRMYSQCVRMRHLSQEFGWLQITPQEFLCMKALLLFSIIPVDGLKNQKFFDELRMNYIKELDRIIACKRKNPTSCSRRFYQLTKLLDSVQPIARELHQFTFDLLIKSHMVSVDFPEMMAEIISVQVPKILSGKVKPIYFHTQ
Procedure, shortened: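 Impedance readout (RT-CES), 80 h post-dose; loss-of-signal vs DMSO baseline. 22Rv1 cells in assay medium. Compounds: 8-pt 1:4 series, max 100 uM final, up to 0.5% DMSO; n = 2.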

[7] = STM_H9_NormalizedViability: Cytotoxicity Assessment at 120 hours in the Stemina devTOX quickPredict H9 human embryonic stem cell (hESC)-based Assay (AID 2283784)
Procedure, shortened: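 Undifferentiated H9 hESCs kept pluripotent were exposed to compound, with media and chemical replaced every 24h. CellTiter-Fluor protease-substrate fluorescence was background-corrected and normalized per plate to the 0.1% DMSO vehicle; signal loss indicates reduced viability.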

[8] = ATG_M_06_XSP1: Attagene TRANS-FACTORIAL Multi-Species (XSP1) HepG2 Assay for M06 Transcription Factor (Internal Marker) (AID 2283790)
Procedure, shortened: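 Transfected HepG2 multi-reporter system treated 24 h in the presence of 3 nM 6-alpha-fluorotestosterone. The M06 internal marker transcript was quantified by RT-PCR with capillary electrophoresis as a background control, and gain of signal was scored versus DMSO.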

[9] = ATG_M_61_XSP1: Attagene TRANS-FACTORIAL Multi-Species (XSP1) HepG2 Assay for M61 Transcription Factor (Internal Marker) (AID 2283797)
Procedure, shortened: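 HepG2 cells transiently transfected with multiplexed GAL4-driven reporter units, dosed 24 h with 3 nM 6-alpha-fluorotestosterone present. Reporter mRNA quantified by RT-PCR, 6-FAM labelling, HpaI digestion and capillary electrophoresis; internal-marker background control, gain of signal versus DMSO.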

[10] = biological target: Peroxisome proliferator-activated receptor gamma (Homo sapiens) (UniProt P37231); test: ATG_hPPARg_XSP1: Attagene TRANS-FACTORIAL Multi-Species (XSP1) HepG2 Assay for human Peroxisome Proliferator-activated Receptor gamma (PPARg) (AID 2283800)
Chain of Peroxisome proliferator-activated receptor gamma (Homo sapiens) (P37231 whole entry, looked up, the tested form may be a part): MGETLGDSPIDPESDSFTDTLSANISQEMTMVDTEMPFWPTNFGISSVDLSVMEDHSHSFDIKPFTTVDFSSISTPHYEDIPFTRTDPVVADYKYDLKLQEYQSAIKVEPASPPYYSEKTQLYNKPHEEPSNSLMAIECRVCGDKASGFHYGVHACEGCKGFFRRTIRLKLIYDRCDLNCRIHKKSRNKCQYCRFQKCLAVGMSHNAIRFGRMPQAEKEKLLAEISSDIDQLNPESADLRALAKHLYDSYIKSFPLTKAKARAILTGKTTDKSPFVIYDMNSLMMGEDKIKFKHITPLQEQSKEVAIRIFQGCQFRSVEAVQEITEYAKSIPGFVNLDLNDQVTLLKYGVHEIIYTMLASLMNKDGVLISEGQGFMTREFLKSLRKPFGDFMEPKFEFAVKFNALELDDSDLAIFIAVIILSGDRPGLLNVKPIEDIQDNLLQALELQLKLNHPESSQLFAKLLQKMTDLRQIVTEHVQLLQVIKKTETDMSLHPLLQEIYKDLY
Procedure, shortened: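 HepG2 cells transiently transfected with GAL4-UAS reporter units carrying chimeric NR-Gal4 proteins; 3 nM 6-alpha-fluorotestosterone present. After 24 h dosing, reporter mRNA quantified by RT-PCR and capillary electrophoresis; gain of signal relative to DMSO.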

[11] = system: zebrafish Peroxisome Proliferator-activated Receptor gamma (PPARg), gene 557037; test: ATG_zfPPARg_XSP1: Attagene TRANS-FACTORIAL Multi-Species (XSP1) HepG2 Assay for zebrafish Peroxisome Proliferator-activated Receptor gamma (PPARg) (AID 2283801)
Procedure, shortened: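 HepG2 cells transiently transfected with GAL4-UAS reporter units including a zebrafish PPARg–GAL4 chimera, dosed 24 h with 3 nM 6-alpha-fluorotestosterone present. Reporter mRNA quantified by RT-PCR, FAM labelling, HpaI digestion and capillary electrophoresis; induction versus DMSO.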

[12] = biological target: Nuclear receptor subfamily 1 group I member 2 (Mus musculus) (UniProt O54915); test: ATG_mPXR_XSP1: Attagene TRANS-FACTORIAL Multi-Species (XSP1) HepG2 Assay for mouse Pregnane X Receptor (PXR) (AID 2283803)
Procedure, shortened: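 Transiently transfected HepG2 cells expressing a receptor-Gal4 chimera drive a GAL4-UAS reporter; 3 nM 6-alpha-fluorotestosterone included. Reporter mRNA read 24 h post-dose by RT-PCR and capillary electrophoresis; gain of signal relative to DMSO.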

[13] = biological target: human Thyroid hormone Receptor alpha (TRa), THRA (gene 7067) (UniProt P10827); test: ATG_hTRa_XSP1: Attagene TRANS-FACTORIAL Multi-Species (XSP1) HepG2 Assay for human Thyroid hormone Receptor alpha (TRa) (AID 2283805)
Chain of human Thyroid hormone Receptor alpha (TRa), THRA (gene 7067) (P10827 whole entry, looked up, the tested form may be a part): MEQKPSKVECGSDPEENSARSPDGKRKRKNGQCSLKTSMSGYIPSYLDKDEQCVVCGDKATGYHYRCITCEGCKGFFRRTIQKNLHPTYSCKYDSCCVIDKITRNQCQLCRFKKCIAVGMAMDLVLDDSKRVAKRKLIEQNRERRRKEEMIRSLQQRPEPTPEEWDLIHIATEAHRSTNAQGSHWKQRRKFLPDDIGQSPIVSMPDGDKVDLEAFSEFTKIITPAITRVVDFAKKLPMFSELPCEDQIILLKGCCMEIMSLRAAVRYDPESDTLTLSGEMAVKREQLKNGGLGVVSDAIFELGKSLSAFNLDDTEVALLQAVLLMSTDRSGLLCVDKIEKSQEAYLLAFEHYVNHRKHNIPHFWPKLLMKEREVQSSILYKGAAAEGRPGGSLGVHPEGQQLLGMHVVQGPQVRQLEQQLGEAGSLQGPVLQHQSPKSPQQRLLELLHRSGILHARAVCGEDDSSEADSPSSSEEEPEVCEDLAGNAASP
Procedure, shortened: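 HepG2 cells transiently transfected with GAL4-UAS reporter units expressing chimeric NR-Gal4 proteins, dosed 24 hours with 3 nM 6-alpha-fluorotestosterone present. Reporter mRNA measured by RT-PCR and capillary electrophoresis; gain of signal fitted versus DMSO.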

[14] = biological target: zebrafish Thyroid Hormone Receptor alpha (TRa), thraa (gene 30670) (UniProt Q98867); test: ATG_zfTRa_XSP1: Attagene TRANS-FACTORIAL Multi-Species (XSP1) HepG2 Assay for zebrafish Thyroid Hormone Receptor alpha (TRa) (AID 2283807)
Procedure, shortened: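 HepG2 cells transiently transfected with GAL4-UAS reporter units including a zebrafish TRa–Gal4 chimera, dosed 24 h with 3 nM 6-alpha-fluorotestosterone present. Reporter mRNA quantified by RT-PCR and capillary electrophoresis; gain versus DMSO.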

[15] = biological target: human Thyroid hormone Receptor beta (TRb), THRB (gene 7068) (UniProt P10828); test: ATG_hTRb_XSP1: Attagene TRANS-FACTORIAL Multi-Species (XSP1) HepG2 Assay for human Thyroid hormone Receptor beta (TRb) (AID 2283808)
Chain of human Thyroid hormone Receptor beta (TRb), THRB (gene 7068) (P10828 whole entry, looked up, the tested form may be a part): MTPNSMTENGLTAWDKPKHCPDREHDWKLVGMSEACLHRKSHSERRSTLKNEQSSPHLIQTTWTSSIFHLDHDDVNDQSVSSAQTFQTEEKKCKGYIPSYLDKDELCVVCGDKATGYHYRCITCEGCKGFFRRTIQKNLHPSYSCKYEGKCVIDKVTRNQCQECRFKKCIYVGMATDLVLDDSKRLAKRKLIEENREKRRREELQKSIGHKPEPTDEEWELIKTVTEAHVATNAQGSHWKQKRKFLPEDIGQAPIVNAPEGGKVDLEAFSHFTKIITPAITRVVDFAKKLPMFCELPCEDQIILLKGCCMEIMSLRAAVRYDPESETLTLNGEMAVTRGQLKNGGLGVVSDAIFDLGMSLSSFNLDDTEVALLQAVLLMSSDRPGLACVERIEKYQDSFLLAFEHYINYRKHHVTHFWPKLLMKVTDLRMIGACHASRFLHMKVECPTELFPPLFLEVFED
Procedure, shortened: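 HepG2 cells transiently transfected with reporter units driving GAL4-UAS reporters for chimeric NR-Gal4 proteins; 24 h chemical exposure with 3 nM 6-alpha-fluorotestosterone present. Reporter mRNA quantified by RT-PCR and capillary electrophoresis, gain of signal versus DMSO.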

[16] = biological target: zebrafish Thyroid Hormone Receptor beta (TRb), thrb (gene 30607) (UniProt Q9PVE4); test: ATG_zfTRb_XSP1: Attagene TRANS-FACTORIAL Multi-Species (XSP1) HepG2 Assay for zebrafish Thyroid Hormone Receptor beta (TRb) (AID 2283809)
Chain of zebrafish Thyroid Hormone Receptor beta (TRb), thrb (gene 30607) (Q9PVE4 whole entry, looked up, the tested form may be a part): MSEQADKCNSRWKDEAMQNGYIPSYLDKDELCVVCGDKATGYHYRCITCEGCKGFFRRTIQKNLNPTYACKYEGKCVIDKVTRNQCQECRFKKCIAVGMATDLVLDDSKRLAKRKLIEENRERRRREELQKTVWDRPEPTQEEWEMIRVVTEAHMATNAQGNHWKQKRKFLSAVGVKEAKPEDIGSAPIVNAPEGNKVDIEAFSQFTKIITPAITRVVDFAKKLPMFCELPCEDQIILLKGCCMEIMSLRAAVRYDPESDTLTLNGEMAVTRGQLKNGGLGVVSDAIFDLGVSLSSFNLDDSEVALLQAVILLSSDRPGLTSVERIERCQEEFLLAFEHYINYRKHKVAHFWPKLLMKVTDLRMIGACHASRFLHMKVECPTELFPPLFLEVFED
Procedure, shortened: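 HepG2 cells transiently transfected with multiplexed GAL4-UAS reporter units expressing chimeric zebrafish TRb–Gal4. Dosed 24 h with 3 nM 6-alpha-fluorotestosterone present; reporter mRNA measured by RT-PCR, HpaI digestion and capillary electrophoresis; gain of signal versus DMSO.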

[17] = ATG_XTT_Cytotoxicity_XSP1: Cytotoxicity Assessment in the Attagene TRANS-FACTORIAL Multi-Species (XSP1) HepG2 Assay (AID 2283810)
Procedure, shortened: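 XTT viability readout taken at 24 hours post-dosing in HepG2 liver cells co-treated with 3 nM 6-alpha-fluorotestosterone. Signal loss relative to DMSO controls reflects cytotoxicity.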

[18] = system: turtle Thyroid Hormone Receptor, alpha (TRa), gene 101949057; test: ATG_trTRa_XSP1: Attagene TRANS-FACTORIAL Multi-Species (XSP1) HepG2 Assay for turtle Thyroid Hormone Receptor, alpha (TRa) (AID 2283806)
Procedure, shortened: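 HepG2 cells transiently transfected with GAL4-UAS reporter units and chimeric receptor-Gal4 constructs, with 3 nM 6-alpha-fluorotestosterone present. Reporter mRNA was quantified 24 h after dosing by RT-PCR, 6-FAM labelling and capillary electrophoresis; gain of signal versus DMSO.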

[19] = biological target: Estrogen receptor beta (Homo sapiens) (UniProt Q92731); test: ATG_hERb_XSP2: Attagene TRANS-FACTORIAL Multi-Species (XSP2) HepG2 Assay for human Estrogen Receptor (ERb) (AID 2283813);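 note: actives raise reporter mRNA above DMSO so AC50 reflects agonist induction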
Procedure, shortened: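 HepG2 cells transiently transfected with GAL4-UAS reporter units and chimeric human ERb-Gal4, 24 h exposure. Reporter mRNA quantified by RT-PCR with FAM labelling, HpaI digestion and capillary electrophoresis; gain of signal versus DMSO.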

Structure (SMILES): CC(C)(C)c1ccc(S)cc1
- outcome [1]: inactive
- outcome [2]: inactive
- outcome [3]: inactive
- outcome [4]: inactive
- outcome [5]: inactive
- outcome [6]: inactive

Structure (SMILES): CC(=O)N(C)C
- outcome (AR (gene 367)): inactive

Structure (SMILES): CCCCOCCOCCOCCO
- outcome [7]: inactive

Structure (SMILES): COc1cc(OC)c2ccc(=O)oc2c1
- AC50 (AR (gene 367)): 3.3 µM (active)

Structure (SMILES): CCCCCC(=O)O[C@]1(C(C)=O)CC[C@H]2[C@@H]3CCC4=CC(=O)CC[C@]4(C)[C@H]3CC[C@@]21C
- outcome [1]: inactive
- outcome [3]: inactive
- outcome [5]: inactive

Structure (SMILES): CC1COC(=O)O1 (stereo unspecified)
- outcome (AR (gene 367)): inactive

Structure (SMILES): CC(C)(C)c1cccc(O)c1
- outcome (AR (gene 367)): inactive

Structure (SMILES): CC(=O)OC/C=C(C)/C=C/C=C(C)/C=C/C1=C(C)CCCC1(C)C
- AC50 [7]: 87.5 µM (active)

Structure (SMILES): CCCCCCOC(C)=O
- outcome [7]: inactive

Structure (SMILES): CC1=CCC(C(C)(C)O)CC1 (stereo unspecified)
- AC50 (AR (gene 367)): 7.98 µM (active)

Structure (SMILES): CCOC(=O)C=Cc1ccccc1
- outcome [7]: inactive

Structure (SMILES): COC(=O)c1cccc(C(=O)OC)c1
- outcome (AR (gene 367)): inactive

Structure (SMILES): CC/C(=C(\c1ccccc1)c1ccc(OCCN(C)C)cc1)c1ccccc1
- outcome [8]: inactive
- outcome [9]: inactive
- outcome [10]: inactive
- outcome [11]: inactive
- outcome [12]: inactive
- outcome [13]: inactive
- outcome [14]: inactive
- outcome [15]: inactive
- outcome [16]: inactive
- AC50 [17]: 26.1 µM (active)
- outcome [1]: inactive

Structure (SMILES): C#C[C@]1(O)CC[C@H]2[C@@H]3CCc4cc(O)ccc4[C@H]3CC[C@@]21C
- outcome [8]: inactive
- outcome [9]: inactive
- outcome [10]: inactive
- outcome [13]: inactive
- outcome [18]: inactive
- outcome [14]: inactive
- outcome [15]: inactive
- outcome [16]: inactive
- outcome [17]: inactive
- outcome [1]: inactive
- AC50 [2]: 0.0694 nM (active)
- AC50 [5]: 2.55 nM (active)

Structure (SMILES): CCCCCCOc1ccc(O)cc1
- AC50 (AR (gene 367)): 13.3 µM (active)

Structure (SMILES): O=c1cc(-c2ccc(O)cc2)oc2cc(O)cc(O)c12
- AC50 [2]: 1510 nM (active)
- outcome [2]: inactive
- AC50 [5]: 2.58 µM (active) and 764 nM (active)
- AC50 [6]: 1.67 µM (active) and 768 nM (active)

Structure (SMILES): CC(CCO)CC(C)(C)C (stereo unspecified)
- outcome (AR (gene 367)): inactive

Structure (SMILES): CCCCCCCCCCOC(=O)c1ccccc1C(=O)OCCCCCCCC
- outcome (AR (gene 367)): inactive

Structure (SMILES): CCC(C)(C)C1CCC(=O)CC1
- outcome (AR (gene 367)): inactive

Structure (SMILES): CCCCCCCCOC(=O)c1ccc(O)cc1
- outcome [1]: inactive
- AC50 [2]: 17.1 µM (active) and 1.5 µM (active)
- outcome [19]: inactive
- AC50 [3]: 49.4 µM (active)
- AC50 [4]: 33.4 µM (active)
- outcome [4]: inactive
- outcome [5]: inactive
- AC50 [6]: 18 µM (active) and 788 nM (active)

Structure (SMILES): CC(C)(CO)CO
- outcome (AR (gene 367)): inactive

Structure (SMILES): O=C(O)c1ccccc1O
- AC50 [7]: 7090 µM (active)

Structure (SMILES): COC(=O)c1ccc(C(=O)OC)cc1
- outcome [7]: inactive
